aSyn 5UTR act: Activators via SNCA 5'UTR binding, MLPCN | actives 7.1% (n = 300,000) | alpha-synuclein 5'UTR reporter, activators screen | activity score, % (tested at 7.5 µM), hits read low; in the data active = activity score below about -60%
* = called active by the depositor. A selection follows.

SMILES	aSyn 5UTR act
CCCc1nc(-c2ccc(-c3ccc(F)cc3)cc2)no1	-144.5*
COc1cc(/C=C/C(=O)c2ccc([N+](=O)[O-])o2)ccc1O	67.1
CC(C)(C)C(=O)Nc1ccc(N=Nc2ccccc2)cc1	79.4
O=C(COC(=O)c1cc(Cl)ccc1O)c1ccc2c(c1)OCO2	-121.7*
CC(C)CNC(=O)c1cc(-c2ccc(Cl)c(Cl)c2)on1	-117.8*
COc1cccc(C2(O)CC(C(F)(F)F)=NN2C(=O)c2ccccn2)c1 (stereo not drawn)	-112.7*
CC(C)CN=c1cc(-c2ccccc2)oc2ccc(Cl)cc12	-123.3*
Cc1nc(NC(=O)c2ccc(Cl)cc2)nc2cc3c(cc12)OCO3	-84.1*
COc1ccc(Oc2ccc(C(F)(F)F)cc2N)cc1	-68.2*
CC(C)(C)C(=O)Cn1ncc(Br)c(Br)c1=O	-91.9*
COc1cccc(NC(=O)C(=O)NCCCN2CCCC2=O)c1	-65.1*
Nc1cc(=O)[nH]c(SCCSc2ccccc2F)n1	67.4
CC(C)c1ccc(NC(=S)Nc2ccc3cn[nH]c3c2)cc1	-93.9*
Cc1cc(C)c(C#N)c(SCc2nc3ccccc3[nH]2)n1	-172.6*
Cc1ccc(/C=C2\SC(=S)N(CCCC(=O)Nc3cccnc3)C2=O)cc1	79.1
O=C(CSc1nc(O)c(Cc2ccccc2)c(=O)[nH]1)c1ccccc1	-62.8*
C=CCSc1cc(C)nc2c(-c3ccccc3)cnn12	-74.3*
O=C(Nc1ccc(Cl)cc1Cl)c1csc(-c2cccnc2)n1	-71.9*
O=C(N/N=C/c1ccc(Cl)c([N+](=O)[O-])c1)c1cnccn1	-71.7*
c1coc(CN2CN=C(Nc3nc4ccccc4s3)NC2)c1	-80.6*
C/C(=N/NC(=O)c1ccc2c(c1)OCO2)c1cccc([N+](=O)[O-])c1	-133.0*
COCC1CCN(C(=O)c2cc(COc3ccc(OC)c4ccccc34)on2)C1 (stereo not drawn)	-183.7*
Cc1ccc(C(=O)CSc2nnc(N)s2)c(C)c1	-92.0*
CCn1c(SCC(=O)c2ccc(Cl)cc2)nnc1C(C)C	-76.2*
COc1cc(/C(C)=N/NC(=O)CSc2nncn2C)ccc1OCc1ccccc1Cl	-83.0*
SMILES	aSyn 5UTR act
Cc1ccccc1Cn1nnc(-c2cccc(C(=O)O)c2)n1	-78.5*
CSc1cccc(NC(=O)COc2ccccc2C)c1	-85.2*
CC1(C)CC(NC(=O)c2cc(COc3cccc(C(F)(F)F)c3)on2)CCO1 (stereo not drawn)	-93.3*
Cc1ccc(SCC(=O)NC(C)(C)C)cc1	-66.1*
Fc1ccc(/C=N/Nc2nc3ccccc3[nH]2)cc1F	-159.1*
O=C(COC(=O)c1cc2ccccc2oc1=O)Nc1ccc(F)cc1F	-169.0*
CC1CCc2nc3sc4c(c3c(N)c2C1)CCCC4 (stereo not drawn)	-132.1*
Cc1nn(-c2ccccc2)c2sc(C(=O)N(CC(=O)NC3CCCC3)Cc3ccco3)cc12	-66.6*
O=C(CC(Nc1ccc(F)cc1)c1ccccc1)c1ccccc1 (stereo not drawn)	-89.2*
CC(/C=N/NC(=O)C(O)c1ccccc1)=C\c1ccccc1 (stereo not drawn)	-81.1*
Cc1cccc(NC(=O)CCCc2ccccc2)c1	-171.7*
COc1ccccc1OCCNC(=O)c1cc(F)c(F)cc1Cl	-76.0*
CCCCNC(=O)c1cc(-c2ccc(F)cc2)on1	-591.7*
CC(C)(C)NC(=S)N/N=C\c1ccc(-c2ccc([N+](=O)[O-])cc2)o1	-78.9*
Cc1cc(C(=O)OCC(=O)N2CCc3ccccc32)c(C)o1	-162.9*
Cc1ccc2nc(NC(=O)c3ccc4c(c3)OCO4)sc2c1	-129.6*
CCCCC(=O)Nc1cnc(NC(=O)c2cccs2)cc1C	-127.1*
COc1cc(O)c2c(=O)c(-c3ccc(O[C@@H]4O[C@H](CO)[C@@H](O)[C@H](O)[C@H]4O)cc3)coc2c1	-155.3*
c1ccc(-n2nnc(-c3cccnc3)n2)cc1	-162.1*
Cc1ccc2nc(CCc3ccc(N)cc3)[nH]c2c1	-135.9*
C/C(=N/N=C(/C)c1cccs1)c1cccs1	-119.4*
Cc1ccc(SCc2cn3ccccc3n2)cc1	-96.6*
O=C(Nc1cccc([N+](=O)[O-])c1)Nc1ccc2c(c1)OCCO2	-129.0*
COc1ccc(-c2cc(C(=O)N3CCCCCC3)no2)cc1OC	-123.6*
O=C(CCN1C(=O)/C(=C/c2ccccc2)SC1=S)N1CCCCCC1	-62.4*
SMILES	aSyn 5UTR act
CCOC(=O)c1sc(NC(=O)c2ccc(OC)cc2)nc1C	-108.5*
Cc1ccc(-c2nc3cc(C)ccc3o2)cc1	72.5
COc1ccc(-c2csc(C)n2)cc1	-100.2*
COc1cc(C(=O)N2CCN(c3cccc(C)c3C)CC2)cc(OC)c1OC	58.3
Cc1ccc(NC(=O)c2ccc(CSc3ccccn3)cc2)cc1	-92.9*
C[C@H]1Oc2ccccc2C(=O)C1C(=O)c1ccccc1 (stereo partly drawn)	-100.4*
Cc1ccnc(SCC(=O)c2cccs2)n1	-95.0*
COc1ccc(C(=O)Nc2ccc(/C(C)=N/NC(=O)c3ccncc3)cc2)cc1	-107.6*
Cc1ccc(C(=O)NC(=S)Nc2ccc(-c3cc4ccccc4oc3=O)cc2)c(C)c1	88.3
CN=c1scc(-c2ccccc2Br)n1/N=C/c1ccc[nH]1	64.0
O=c1c2c3c(sc2nc2sc(C4CC4)nn12)CCCC3	-130.1*
COc1ccc(/C=C2/SC(=S)N(CCCC(=O)Nc3ccc(O)cc3)C2=O)cc1	68.0
CCN1C(=O)/C(=C/c2nc3ccccc3c(=O)n2-c2ccccc2)c2ccccc21	-104.3*
CC(=O)c1cc2c(cc1NC(=O)CSc1nc3ccccc3o1)OCO2	-153.7*
COc1ccc(OCc2cc(C(=O)N3CCOCC3)no2)c(Cl)c1	-81.8*
N=C(N)c1ccc(OCCCCCOc2ccc(C(=N)N)cc2)cc1	67.0
Cc1cc(N)n2ncc(-c3ccccc3)c2n1	-148.5*
O=C(O)/C=C/C(=O)Nc1ccc2nccnc2c1	-75.4*
Cc1cc(C)n(-c2nc(-c3ccc(Cl)c(Cl)c3)cs2)n1	-108.8*
Cc1ccc(Nc2c(-c3ccco3)nc3ccccn23)cc1	-83.0*
COc1cccc(/C=N/NC(=O)c2cccc(N3CCCC3=O)c2)c1	-104.7*
O=C(O)CC(C(=O)O)n1nc(-c2ccccc2)cc1-c1ccccc1 (stereo not drawn)	-76.5*
CCn1c2ccccc2c2cc(Nc3cc(C)nc4ncnn34)ccc21	81.7
C1=C(CCNc2ncnc3nc[nH]c23)CCCC1	-116.1*
Cc1ccc(NC(=O)CCc2c(C)nn(-c3ccc(N4CCOCC4)nn3)c2C)cc1F	-85.7*
SMILES	aSyn 5UTR act
N#Cc1ccccc1NC(=O)c1ccc(-c2ccccc2Cl)o1	-128.3*
Clc1ccc(OCCCN2CCCCC2)c(Br)c1	-87.8*
Cc1[nH]c2ccccc2c1C(=O)CSc1nc2ccccc2c(=O)n1CCCN1CCOCC1	-66.9*
Fc1ccc(OCc2cc(-c3ccccc3)no2)cc1	-149.5*
CC(C)(C)S(=O)(=O)Cc1nc(-c2ccc(Cl)c(Cl)c2)cs1	-67.1*
CC(C)N1CCc2c(sc(NC(=O)c3ccc(S(=O)(=O)N4CCc5ccccc54)cc3)c2C(N)=O)C1	-102.8*
CC(C)(C)c1cc[n+](C2=C([O-])c3ccccc3C(=O)/C2=N\S(=O)(=O)c2cccs2)cc1	68.7
CCOc1ccc2nc(/N=C/c3c(C)[nH]n(-c4ccc(C)cc4)c3=O)sc2c1	-143.0*
O=C(OCc1nnc(-c2ccccc2)o1)c1ccc2c(c1)OCCO2	-62.1*
CN(Cc1cnc2nc(N)nc(N)c2n1)c1ccc(C(=O)N[C@@H](CCC(=O)O)C(=O)O)cc1	77.5
CCOc1ccc(N=c2scc(-c3ccccc3)n2CCO)cc1	-103.5*
Clc1ccccc1CN1CCN(/N=C/C=C\c2ccco2)CC1	-78.3*

Source: PubChem BioAssay
